# In all, about 39,000 sequences were measured (“fluorescence intensity (a.u.)”: median about 4,300, highest 2% from about 39,000 on). The sample as a whole holds a higher share of the highest values than the screen did.
# Biological target: T1, OsSMF1 (Oryza sativa, UniProt Q6ZLB0 1-436)
# T1 sequence: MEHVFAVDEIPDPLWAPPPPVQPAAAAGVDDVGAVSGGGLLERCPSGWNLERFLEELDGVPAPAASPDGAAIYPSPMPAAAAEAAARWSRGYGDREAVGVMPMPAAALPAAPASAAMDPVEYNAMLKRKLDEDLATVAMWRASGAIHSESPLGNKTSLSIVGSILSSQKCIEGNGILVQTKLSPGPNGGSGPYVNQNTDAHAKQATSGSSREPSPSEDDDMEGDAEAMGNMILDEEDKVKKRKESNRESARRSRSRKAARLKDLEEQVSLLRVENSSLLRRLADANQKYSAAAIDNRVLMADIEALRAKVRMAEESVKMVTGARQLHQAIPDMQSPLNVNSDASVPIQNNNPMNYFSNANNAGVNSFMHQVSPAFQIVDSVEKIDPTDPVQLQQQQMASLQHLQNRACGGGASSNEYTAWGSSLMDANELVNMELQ
# Experiment: protein-binding microarray (RPBM); PBS, 2% BSA, 51.3 ng/ul salmon testes DNA, 50 uM zinc acetate, 200 nM TF, 25 C, 1 h; high values mean tight binding
# Conditions: protein: recombinant; tags: N-terminal polyhistidine and DsRed monomer fusion (pET32a); chain copies: 2; label: CyDye5-dUTP incorporated in the synthesized complementary strand; 3' TTTTT single-stranded linker to array surface; dsDNA, one strand shown
# Outline: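 Binding signal is reported as fluorescence intensity per feature (arbitrary units) from an Axon 4000B scanner. Incubation used 200 nM of each Ni–NTA-purified, N-terminally polyhistidine- and DsRed-fused transcription factor from E. coli BL21-CodonPlus on a double-stranded custom Agilent array for 1 h at 25 °C, with 50 µM zinc acetate in the buffer, followed by washing.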
row,Sequence,binding signal
1,TATAAATTTGGACACATATATGAAACACATATATTGATCCCGGAGTCACCTAGTGCAG,30400 fluorescence intensity (a.u.)
2,AACAAATATCGTTCCTCGGTGTCGTCATCGTGTTTGGATCCGGAGTCACCTAGTGCAG,6670 fluorescence intensity (a.u.)
3,AAGGAAGTCGTTTTGGACAGCGACACAGTCTCTAAAACACCGGAGTCACCTAGTGCAG,58900 fluorescence intensity (a.u.)
4,ACGACATGCGTGCAAATGCATTGTAAATTTGTAATACGGCCGGAGTCACCTAGTGCAG,22300 fluorescence intensity (a.u.)
5,TTAGCAAGTGCCTATGTGAGGATATAGCAATATTTCAATGCGGAGTCACCTAGTGCAG,42200 fluorescence intensity (a.u.)
6,TGGTATGAATGGATAATTTGTTTCTGTCTTATGTGTTGCTCGGAGTCACCTAGTGCAG,3150 fluorescence intensity (a.u.)
7,TGGTGGTGGAAATTTTGGAAATCGTGAGGGCTACACATACCGGAGTCACCTAGTGCAG,3550 fluorescence intensity (a.u.)
8,TTTCGCCATTTCCGACAATGTACTTCACCACTGATCTGAACGGAGTCACCTAGTGCAG,64900 fluorescence intensity (a.u.)
9,CCTTTTCCGCTTTAAAACACCACACAGTGACACACACACCCGGAGTCACCTAGTGCAG,5500 fluorescence intensity (a.u.)
10,ATTTGTCTTATGTATATGCTGTATAGGATCTATGGACGCCCGGAGTCACCTAGTGCAG,3520 fluorescence intensity (a.u.)
11,AATGACAGGACAACGAGGACACCGTGGATATTAAAGACCCCGGAGTCACCTAGTGCAG,4140 fluorescence intensity (a.u.)
12,AGGAGGTAGGATAGTTCCCTCCGTAATGGATCGAGGATGTCGGAGTCACCTAGTGCAG,42000 fluorescence intensity (a.u.)
13,ATTCCATATTTCCATTCCACACGTCTTGAGAGCTAATCTTCGGAGTCACCTAGTGCAG,3400 fluorescence intensity (a.u.)
14,TCGCCCGCGCCCACTGACACGTGGGGCCCGGCACGTGGGCCGGAGTCACCTAGTGCAG,11500 fluorescence intensity (a.u.)
15,TCAATCATGAGGACATGGTAATATATTGCTTGTGTTGCTTCGGAGTCACCTAGTGCAG,3550 fluorescence intensity (a.u.)
16,ACGCCGCTAGTTCTTTTCTCCAGAGCAATCTGGTCAGTTCCGGAGTCACCTAGTGCAG,59900 fluorescence intensity (a.u.)
17,AAGCTAGTACAAGATGCGAAATGTCGTCAGATTCAGAGATCGGAGTCACCTAGTGCAG,3580 fluorescence intensity (a.u.)
18,AAATAACAAAATTACAAGTTTAACATAAATATGTAATCACCGGAGTCACCTAGTGCAG,21200 fluorescence intensity (a.u.)
19,GCAGTTTGTCTCATGTGCTGCTGACTAGATATTGATCATACGGAGTCACCTAGTGCAG,11400 fluorescence intensity (a.u.)
20,AATCAGATGATCGGTGCTGCAGCCATCATTGAAGCCTGTGCGGAGTCACCTAGTGCAG,3400 fluorescence intensity (a.u.)
21,TATGCGTGGGTCACTGGGCCCACACGTCATCCTCACGTGGCGGAGTCACCTAGTGCAG,49000 fluorescence intensity (a.u.)
22,TGTCAATAATGCATCCTGCAGCTAACATCAAATGACATGGCGGAGTCACCTAGTGCAG,3150 fluorescence intensity (a.u.)

row,Sequence,binding signal
1,GATGGGCCCACCCGTCATCCACACGAGGGCCACGCCTTGCCGGAGTCACCTAGTGCAG,3380 fluorescence intensity (a.u.)
2,GATCGAGCGGCAGGCCAGCAGTAACCTGGCCGAGAAGTTGCGGAGTCACCTAGTGCAG,64500 fluorescence intensity (a.u.)
3,TCACCTCCACCACCGTTGACGATGACACGCGGTGCGTCGCCGGAGTCACCTAGTGCAG,4250 fluorescence intensity (a.u.)
4,GCCTCGAACGACGTGTGGACGCGATGGAAGATGCGTTCTGCGGAGTCACCTAGTGCAG,3210 fluorescence intensity (a.u.)
5,GAACGGGACCAGCTACTATAGTGAAATTTAGATTTCAAAGCGGAGTCACCTAGTGCAG,42200 fluorescence intensity (a.u.)
6,CGTCGATTAATTTCCCTGGTAAATACGAAATGTTCATGGTCGGAGTCACCTAGTGCAG,39600 fluorescence intensity (a.u.)
7,GTTTTGGCTGACGTGGCGCCTACGTGGTTTGTTTGACCTACGGAGTCACCTAGTGCAG,37300 fluorescence intensity (a.u.)
8,GAGAGAGAGAGGGGACCAACTGAAAAGAGAGAGAAGCTAGCGGAGTCACCTAGTGCAG,31200 fluorescence intensity (a.u.)
9,ACCTTCAAATGCAATTTTACAATGGATTTACCTCAAGCTACGGAGTCACCTAGTGCAG,19200 fluorescence intensity (a.u.)
10,TATATTCGTGTCATTTAGATACCATACCACATCCTGCTACCGGAGTCACCTAGTGCAG,3240 fluorescence intensity (a.u.)
11,AGTAGGGAAAGTTACAACGCAGCCTAACGTGGGATAGCGGCGGAGTCACCTAGTGCAG,3980 fluorescence intensity (a.u.)
12,CCTCGTCCGCCTTGGTCTTCTTCCAGCCGAGGAGCAACCGCGGAGTCACCTAGTGCAG,48200 fluorescence intensity (a.u.)
13,ATAAATACCAGCTTTCCAACCATCACTTATTCACTTGCCCCGGAGTCACCTAGTGCAG,3740 fluorescence intensity (a.u.)
14,CCACCATGGATCCGACGTGGCACAACCACATTGGTCCCTCCGGAGTCACCTAGTGCAG,17700 fluorescence intensity (a.u.)
15,AGTAACCGACTCCTTTCCAACGTGTTCCCCACGAAGCCGGCGGAGTCACCTAGTGCAG,4560 fluorescence intensity (a.u.)
16,GAAACAAACACATCAGATGACGTTTGTTGAAATGCCTAACCGGAGTCACCTAGTGCAG,5000 fluorescence intensity (a.u.)
17,GAGGTGGGGTGGCTTAGTGACCTCGTGTCGTAGATTGGATCGGAGTCACCTAGTGCAG,4900 fluorescence intensity (a.u.)
18,TTAAATGAATCATTTTGTTCCTATTTCTAAAATAAACTATCGGAGTCACCTAGTGCAG,3380 fluorescence intensity (a.u.)
19,TTCCTCCATCTTGACGTGGGACCCACCTGGAGATTCATCTCGGAGTCACCTAGTGCAG,4710 fluorescence intensity (a.u.)
20,TGTGACACATGTTACACATAATTATTATGTGAGTGGTAAACGGAGTCACCTAGTGCAG,4020 fluorescence intensity (a.u.)
21,ACGACACTACCAATTGTTTGGCCTTCAATCCAAACTAGCACGGAGTCACCTAGTGCAG,3500 fluorescence intensity (a.u.)
